HCV inhibitor: qHTS Assay for Inhibitors of Hepatitis C Virus (HCV). Huh7.5.1 HCVcc-Cre infection, luciferase reporter, 44 h. Potency, µM (series often up to 41.8 µM), without a hit: at the top dose activity change, negative = inhibition, hits mostly inhibitors. actives 3.4% (n = 340,000). AID 651820, 2012; note: potency is the fitted concentration of half-maximal effect
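Seed cells (1,000/well) for 4 h; treat with compound and infect with HCVcc-Cre, moi about 0.5. Incubate 44 h, then detect luciferase activity.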
VACV mCherry inh: qHTS for Stage-Specific Inhibitors of Vaccinia Orthopoxvirus: mCherry Reporter Primary qHTS; Vaccinia virus mCherry reporter infection, fluorescence; Potency, µM (top dose mostly 36.5 µM), inactives show at the top dose activity change, negative = inhibition, actives largely listed as inhibitors; actives 0.63% (n = 310,000); AID 720579, 2013; calls by dose curve; tested in A549 cells; note: potency is the fitted concentration of half-maximal effect; nearly all actives have a fitted effect of over 35% in size
FBPA Giardia inh: qHTS Assay for Inhibitors of Fructose-1,6-bisphosphate Aldolase from Giardia Lamblia | A8B2U2 | purified Giardia FBPA | Potency, µM (top dose mostly 59.6 µM), inactives show at the highest dose activity, negative = inhibition, most hits filed as inhibitors | actives 0.71% (n = 290,000) | AID 2451, 2010; note: potency is the fitted concentration of half-maximal effect; nearly all actives have a fitted effect of over 55% in size
Target sequence (A8B2U2 whole entry, looked up): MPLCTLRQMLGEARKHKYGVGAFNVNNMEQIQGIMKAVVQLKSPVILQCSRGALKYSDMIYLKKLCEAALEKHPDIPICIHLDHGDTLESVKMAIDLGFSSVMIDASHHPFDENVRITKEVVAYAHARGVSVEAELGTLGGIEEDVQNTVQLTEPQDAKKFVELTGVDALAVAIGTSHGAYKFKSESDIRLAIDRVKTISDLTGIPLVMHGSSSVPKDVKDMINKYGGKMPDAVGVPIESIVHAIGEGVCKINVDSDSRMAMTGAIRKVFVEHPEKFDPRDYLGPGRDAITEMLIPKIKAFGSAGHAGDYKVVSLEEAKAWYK
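40 nM FBPA preincubated 10 min at RT with compound (up to 57.5 uM final), then substrate plus GAPDH/TPI/NAD/arsenate coupling and diaphorase/resazurin added. Fluorescence read after 20 min at RT, 525/598 nm.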
FMDV inh: High Throughput Screening for Foot and Mouth Disease Virus Antivirals | Potency, µM (highest dose often 57.9 µM), without a hit: top-dose activity change, negative = inhibition, usual class: inhibitors | actives 1.2% (n = 410,000) | FMDV antiviral cell-based qHTS; calls by dose curve; tested in HEK293T cells; note: read-out not given here; potency is the fitted concentration of half-maximal effect; nearly all actives have a fitted effect of over 45% in size
VACV Venus inh: qHTS for Stage-Specific Inhibitors of Vaccinia Orthopoxvirus: Venus Reporter Primary qHTS. AID 720580, 2013. actives 0.46% (n = 330,000). Potency, µM (top dose mostly 36.5 µM), for inactives: at the top dose activity change, negative = inhibition, hits mostly inhibitors. Vaccinia virus Venus reporter expression, fluorescence; calls by dose curve; tested in A549 cells; note: potency is the fitted concentration of half-maximal effect; nearly all actives have a fitted effect of over 30% in size
HCMV inh: qHTS Assay for inhibitors of the human cytomegalovirus (HCMV); HFF cells, HCMV-luciferase reporter, 72 h; active compounds read low; activity change, negative = inhibition, % at 57.5 µM; actives 4.5% (n = 410,000); in the data active = activity change below about -60%; inconclusive = no clear call, values can overlap the other calls; inactive = above about -39%
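Two compound doses tested in HFFs infected with HCMV-luciferase, MOI 1 PFU/cell, 72 h at 37C. Lysate luminescence read with OneGlo; data normalized against buffer-only and 10uM Salinomycin inhibitor controls.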
An asterisk follows results filed as active; i = inactive; ? = inconclusive; nt = no result shown; ! = repeats disagree; [ ] = another dose, or the depositor's remark. Rows were chosen to be rich in hits. Some 7.5% of all compounds tested hit in one or more screens of this group. Unless noted, calls come from the whole dose curve; as a rule, active = well fitted curve in the direction sought with a large enough effect; inconclusive = small, poorly fitted or top-dose-only effect, or another doubt; inactive = no such curve, though single readings can be large; an effect the other way counts as inactive or inconclusive. % is set by controls: 0 for no effect and ±100 for the full control effect.

SMILES | HCV inhibitor | VACV mCherry inh | FBPA Giardia inh | FMDV inh | VACV Venus inh | HCMV inh
COc1ccc(C(=O)/C=C/C(=O)N(CC(=O)NC2CCCCC2)Cc2ccc(F)cc2)c(O)c1 | ? | i | 2% | 7.1µM* | -20% | -116*
CC1CN(S(=O)(=O)c2cccc(C(=O)NCCC3=CCCCC3)c2)CC(C)O1 (centres undefined) | ? | -24% | nt | -26% | -21% | -27
CC(Sc1ncc(S(=O)(=O)c2ccc(C(C)C)cc2)c(N)n1)C(=O)Nc1ccccc1 (centres undefined) | nt | ? | nt | ? | ? | -74*
O=C(c1ccc(N2CCN(C(=O)c3ccc(F)cc3F)CC2)cc1)c1cccc(F)c1 | 11µM* | nt | nt | ? | nt | -35
COc1ccc(-n2nc(C(=O)NCC(=O)Nc3cc(Cl)c(OC)cc3OC)c3ccccc3c2=O)cc1 | 32µM* | -9% | -4% | -11% | -3% | 16
O=C(c1cccs1)N1N=C(c2ccccc2)CC1c1ccccc1O (centres undefined) | -14% | -11% | 0% | 2% | ? | -60*
CC(C)C(=O)NC(=S)Nc1ccc(S(=O)(=O)NC2CCCCC2)cc1 | -20% | nt | nt | 62% | nt | -25
COc1ccc([N+](=O)[O-])cc1NCC(=O)Nc1cc(S(=O)(=O)N2CCCCC2)ccc1C | 11µM* | nt | nt | -18% | nt | -99*
CC(C)(C)NC(=O)C(OC(=O)c1cccs1)c1ccc(F)cc1 (centres undefined) | 4% | i | 6% | 6% | -13% | 42
COc1ccccc1/C=C(\NC(=O)c1ccc(OC)c(OC)c1)C(=O)Nc1cccc([N+](=O)[O-])c1 | -10% | i | 0% | -10% | -14% | -61*
COc1cc(OC)c(OC)cc1/C=N/Nc1nc2ccccc2[nH]1 | -8% | nt | 1% | -8% | nt | 3
CN(CCC#N)C(=O)COC(=O)c1ccc2[nH]c3c(c2c1)CCCC3 | ? | -11% | -6% | 9% | 2% | -73*
CCCN1CNc2c(c(=O)[nH]c(=S)n2CCCc2ccccc2)C1 | nt | 0% | nt | nt | -12% | nt
COc1ccc(N2CC(O)=C(c3nc(C)cs3)C2=N)cc1 | -34% | -13% | 0% | nt | -12% | 30
Cc1cccc(N2CCN(C(=O)c3cc4ccc5cccnc5c4[nH]3)CC2C)c1 (centres undefined) | nt | -6% | nt | -21% | -7% | -108*
O=C(c1cn(C2CCCN(Cc3cccc(Oc4ccccc4)c3)C2)nn1)N1CCCC1 (centres undefined) | nt | -4% | nt | 1% | -17% | nt
CC(=O)N1CCN(S(=O)(=O)c2cccc(C(=O)OCC(=O)N(CCC#N)c3ccc(F)cc3)c2)CC1 | 3% | nt | nt | 0% | nt | 75
CC(C)C(NC(=O)Cc1ccccc1)C(=O)N1CCN(c2cccc(Cl)c2)CC1 (centres undefined) | 11µM* | nt | nt | ? | nt | -101*
Cc1nc2ccccn2c1-c1csc(Nc2cccc(O)c2)n1 | 0.89µM* | ? | 1% | ? | ? | ?
CCN(CC)CC(=O)Nc1ccc2c(c1)N(C(=O)CN(CC)CC)c1ccccc1CC2 | ? | i | -26% | nt | -10% | 5
COc1ccc(CN2CCNC(=O)C2CC(=O)N(C)Cc2ccon2)c(OC)c1 (centres undefined) | 7% | -23% | -12% | 20% | -1% | -11
CCCN1CCN(CCNC(=O)Nc2cc(OC)cc(OC)c2)CC1 | nt | 0% | nt | -14% | -6% | 11
CC(Sc1nnc(C2CC2)n1C1CC1)C(=O)NC1(C#N)CCCCC1 (centres undefined) | 15% | -23% | nt | -8% | -10% | -14
CCn1c(O)c(/C=N/NC(=O)c2ccccc2)c(=O)[nH]c1=S | 12% | nt | -17% | 11% | nt | -63*
CCOC(=O)Nc1nnc(-c2cccc(OC)c2)s1 | -3% | 0% | 5% | 40% | -15% | -66*
